For one compound, activation results are on record in PubChem BioAssay AID504915 (The Scripps Research Institute Molecular Screening Center, 2011).

The list shows a part of the results. Values without a mark were called inactive. Rule as the data show it: active = activation above about 17%; inactive = the rest.

The assay deals with 5-hydroxytryptamine receptor 5A (Homo sapiens) (UniProt P47898). Kind of assay: activation of human 5-HT5A receptor – cell-based, luminescence, confirmation (AID 504915).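 Also: 0% = cells with vehicle only and 100% = full reference agonist response.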 The note with it: HTR5A agonist cell assay, at 9.3 µM, active compounds read high.
Chain of 5-hydroxytryptamine receptor 5A (Homo sapiens) (P47898 whole entry, looked up): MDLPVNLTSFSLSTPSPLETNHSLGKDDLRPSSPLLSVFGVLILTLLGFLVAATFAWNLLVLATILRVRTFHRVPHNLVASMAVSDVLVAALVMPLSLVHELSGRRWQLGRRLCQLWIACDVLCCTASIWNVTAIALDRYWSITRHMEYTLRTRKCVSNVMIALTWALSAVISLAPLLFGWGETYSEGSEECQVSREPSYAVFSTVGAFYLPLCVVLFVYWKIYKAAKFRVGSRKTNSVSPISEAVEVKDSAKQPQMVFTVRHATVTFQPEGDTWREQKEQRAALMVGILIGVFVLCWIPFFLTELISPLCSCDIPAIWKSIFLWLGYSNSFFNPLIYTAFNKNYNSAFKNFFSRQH

Regarding `CCCCCCCCCCCCn1ccc(=N)cc1`, the activation is 0.13%.
